Source: PubChem BioAssay (National Center for Advancing Translational Sciences (NCATS))
RGS12 GoLoco inh: blocks human Gai1 binding to RGS12 GoLoco peptide, red readout; Potency, µM (doses to about 61.6 µM), inactives show at the top dose activity, negative = inhibition, actives largely listed as inhibitors; Gai1:RGS12 GoLoco peptide FP, rhodamine, 10 min; 230,000 tested, 0.44% active; P63096; AID 880; active means well fitted inhibition curve with a large enough effect, not every such curve was filed as active; inactive means no such curve, though single readings can be large or run the other way; further: on the % scale 0 is the no-effect control and ±100 the full control effect; nearly all actives have a fitted effect of over 30% in size
Target sequence (P63096 whole entry, looked up): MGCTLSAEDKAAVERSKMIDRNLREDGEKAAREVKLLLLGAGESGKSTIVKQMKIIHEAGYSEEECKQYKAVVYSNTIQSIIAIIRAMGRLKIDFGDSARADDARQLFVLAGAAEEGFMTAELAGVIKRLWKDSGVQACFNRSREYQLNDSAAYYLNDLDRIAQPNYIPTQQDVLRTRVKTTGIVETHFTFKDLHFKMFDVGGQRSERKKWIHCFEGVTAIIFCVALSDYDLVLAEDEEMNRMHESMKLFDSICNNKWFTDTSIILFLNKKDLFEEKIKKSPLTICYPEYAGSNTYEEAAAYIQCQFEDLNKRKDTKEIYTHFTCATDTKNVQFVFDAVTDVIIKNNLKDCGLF
ERG-DNA inh: ERG Ets/DNA interaction inhibition | fluorescence polarization, His-ERG Ets domain / labelled DNA | Potency, µM (doses to about 76.9 µM), without a hit: at the top dose FP activity, negative = inhibition, actives largely listed as inhibitors | 370,000 tested, 0.028% active | AID 624246; active means well fitted inhibition curve with a large enough effect in the polarisation, with a control signal flat; inconclusive means small, poorly fitted or top-dose-only effect, or effect the other way, or a change in a side signal; inactive means no such curve, though single readings can be large or run the other way; the % refers to the polarisation;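 further: polarization taken with two DNA probes labelled with fluorescein and Texas red; % of control where 0% means no effect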
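His-tagged ERG Ets domain (1 uM in the protein solution; 300mM KCl, 50mM Tris-HCl, 1mM EDTA, 1mM DTT, pH 7.5) received compound, then a probe mix of 5 nM fluorescein-DNA and 100nM Texas-615-DNA. Fluorescence polarization was read for both dyes.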
Anesthetic bind: candidate novel general anesthetic via apoferritin binding; P02791; apoferritin/1-aminoanthracene competitive binding, fluorescence; Potency, µM (highest dose often 77.5 µM), without a hit: at the highest dose activity change, negative = displacement, usual class: inhibitors; 350,000 tested, 0.074% active; AID 485281; further: on the % scale 0 is the no-effect control and ±100 the full control effect; nearly all actives have a fitted effect of over 20% in size
Target sequence (P02791 2-175 limits assumed): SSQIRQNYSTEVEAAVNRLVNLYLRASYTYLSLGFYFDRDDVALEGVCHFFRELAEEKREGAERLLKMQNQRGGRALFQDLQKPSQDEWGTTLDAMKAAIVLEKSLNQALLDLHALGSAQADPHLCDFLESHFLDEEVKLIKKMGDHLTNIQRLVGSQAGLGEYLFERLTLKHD
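Horse-spleen apoferritin (10 uM) in 50% saturated 1-aminoanthracene in PBS was incubated 10 min at room temperature with compound. Fluorescence (ex 380, em 535 nm) was normalized to free and bound 1-AMA, with concentration-response fitted by a four-parameter Hill equation.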
BRCA1 expr up: BRCA1 expression activation; MCF7-BRCA1-FFLuc reporter, luminescence, 48 h; response scale: scaled: vehicle 0%, 10 µM genistein 100%; Potency, µM (series often up to 46.1 µM), for the others: at the top dose activation, hits mostly activators; 380,000 tested, 1.1% active; further: nearly all actives have a fitted effect of over 80% in size
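Using MCF7 cells harboring a BRCA1 firefly luciferase reporter, plated 2 h before compound pinning, the screen measured luminescence after 48 h incubation. Responses were normalized to DMSO and 10 microM genistein, then fitted for concentration-effect.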
Active calls of the source: *; u = inconclusive; x = not tested or not shown; [ ] = another dose, or the depositor's remark. Hits are enriched below; roughly 1.2% of the tested compounds scored in any of these assays. Unless noted, the call rests on the fitted dose curve; in most records, active means well fitted curve in the direction sought with a large enough effect; inconclusive means small, poorly fitted or top-dose-only effect, or another doubt; inactive means no such curve, though single readings can be large; an effect the other way counts as inactive or inconclusive. Potency means the concentration at half of the fitted maximal effect.

SMILES	RGS12 GoLoco inh	ERG-DNA inh	Anesthetic bind	BRCA1 expr up
O=C(NCc1cccs1)c1cc(-c2ccc(O)cc2)on1	8.7%	-1.8%	1.9%	8.91µM*
CC1=Nc2ccccc2/C1=C(/C)c1c(C)[nH]c2ccccc12	x	x	x	-1.2%
CC(=O)c1ccc(NCCC(=O)c2ccccc2)cc1	15.5%	-12.2%	-3.6%	11.2µM*
Cc1ccccc1C(=O)Nc1cccc(-c2ccc(N3CCOCC3)nn2)c1	x	0.3%	x	14.1µM*
CC(C)(CC(=O)Nc1ccccc1)C(=O)O	1.7%[14.2 µM]	x	x	x
Cc1ccc(Nc2c(-c3ccccn3)nc3ccc(Br)cn23)cc1	x	3.3%	5.3%	x
CCc1cc(C(=O)NNC(=S)Nc2cc(C)ccc2C)cs1	-1.8%	-5.3%	-10.8%	-0.7%
COc1ccc(OC)c(C2SCCN2S(C)(=O)=O)c1 (stereo not given)	7.6%	0.8%	-0.8%	12.0%
COc1cc(OC)c(/C=C/c2ccc3ccccc3[n+]2[O-])c(OC)c1	x	x	x	0.0%
COc1ccc(OCc2cc(C(=O)NCC3CCCCO3)no2)c(Cl)c1 (stereo not given)	x	-6.7%	u	12.6µM*
CC1CCCN(C(=O)CSc2cnc3ccccc3n2)C1 (stereo not given)	12.0%	0.5%	u	11.2µM*
Cc1cc(C)n(-c2nnc3c4ccccc4n(C)c3n2)n1	3.5%	9.8%	-7.3%	1.41µM*
CC(C)(C)c1csc(NC(=O)c2ccncc2)n1	69.0%	-1.2%	-16.2%	1.9%
Cc1ccc(C)c(-c2ccc(C(=O)O)o2)c1	-3.2%[136 µM]	x	-8.0%[163 µM]	x
O=C(NNc1ccccc1F)c1sccc1Cl	x	x	x	30.6%
COc1cc(OC)cc(C(=O)/C=C2\Sc3ccccc3N2C)c1	-0.1%	3.6%	6.7%	48.2%
Cc1ccc(S(=O)(=O)CNC(=S)c2cccc(C)c2)cc1	-4.2%	-5.8%	28.2µM*	2.7%
Nc1cc([N+](=O)[O-])ccc1Nc1ccccc1	18.6%	0.9%	15.8µM*	22.7%
COc1cccc(-c2nnc3sc(-c4ccco4)nn23)c1	26.7%	-8.1%	-10.5%	8.91µM*
CCOC(=O)c1cn2nc(SCc3ccccc3)nc2nc1C	x	-2.1%	-21.8%	11.2µM*
O=c1ccc2ccccc2[nH]1	x	x	-8.0%	x
CCOC(=O)c1ccc(NCCOC)c([N+](=O)[O-])c1	0.2%	8.1%	-11.5%	12.6µM*
CN(C)/[N+]([O-])=N/Oc1ccc([N+](=O)[O-])cc1[N+](=O)[O-]	x	x	x	-35.5%
CCNc1nc(N)c(C(=O)c2ccc(Cl)s2)s1	-7.2%	-12.7%	-23.1%	5.01µM*
CN(CCCC1CCCC1)C(=O)CCc1nnc(-c2ccccc2)o1	3.1%	1.5%	u	u
SMILES	RGS12 GoLoco inh	ERG-DNA inh	Anesthetic bind	BRCA1 expr up
Cc1onc(-c2ccccc2Cl)c1C(=O)NCCn1c(C)cc2ccccc21	x	31.6µM*	-16.4%	-38.9%
O=C1c2ccccc2-c2onc3ccc(NCc4ccco4)c1c23	11.2µM*	u	u	-43.7%
Cc1ccccc1-n1c(C)cc(/C=C(\C#N)C(=O)NCC2CCCO2)c1C (stereo not given)	28.6%	-2.2%	-10.6%	14.1µM*
CN1CCN(C(=O)c2ccc(COc3ccc(C(C)(C)C)cc3)o2)CC1	8.1%	1.0%	u	3.55µM*
Cc1ccc(-c2nc(-c3cc4cc(Cl)ccc4oc3=O)sc2C)cc1	x	x	x	-15.9%
COc1ccc(S(=O)(=O)NCc2ccc3c(c2)cc(C)n3C)cc1	-19.8%	35.5µM*	-23.9%	0.5%
C=CCN=Cc1c(C)[nH]n(-c2ccccc2)c1=O	3.6%	33.2%	-1.7%	12.6µM*
S=c1[nH]nc(-c2ccncc2)n1/N=C/c1cn(-c2ccccc2)nc1-c1ccccc1	-2.7%	-4.9%	-13.5%	12.6µM*
CN1CCCc2ccccc21	x	x	x	-5.7%
CN(C)c1ccc(N=Nc2ccc(S(=O)(=O)O)cc2)cc1	x	x	x	7.9%
O=C(c1ccc(CSc2ccc(Cl)cc2)cc1)N1CCCC1	-11.1%	3.0%	u	10µM*
COc1ccc(OCc2cc(C(=O)NC(C)Cc3cnccn3)no2)c(Cl)c1 (stereo not given)	x	5.4%	-7.9%	11.2µM*
COc1cc(C=O)ccc1OCCCCOc1ccccc1[N+](=O)[O-]	-10.3%	-1.1%	-10.7%	21.1%
COc1ccc(-c2ccc(SCc3ccccn3)nn2)cc1OC	9.5%	-5.4%	-15.0%	20.8%
O=C(Nc1cccc2cccnc12)c1cccs1	x	x	x	-44.4%
